These results are taken from the OligoGym collection.
Also: reference of the scale not given here.

The first assay has as its target FAM151A. Description: pooled miR-30 sensor sort-seq; sequence = guide strand. The conditions noted are these: shRNA.
Turning to TTCCTCTGTCAGCTGCCGCAGG, the sensor-assay potency score (higher = more potent) is -0.626.
Take TAGCATATCTGTGAGCAGCTGT: the sensor-assay potency score (higher = more potent) was found to be 0.652.
ATGACCACCACAGACACACAGG: the sensor-assay potency score (higher = more potent) is -1.21.
With TTGTGCTCCACTGTGACGGTGG, the sensor-assay potency score (higher = more potent) amounted to 0.185.
Still for that read-out and setting: with TTCTACATTGACGTCAGCCTCC the figure was -0.0868; with TAGACTTGGTGGACAGCAGTGT, 0.813.

Another assay deals with FAM151B. Described as above. Particulars: shRNA.
TTGAAATCCAGCTTGATGCCTT showed a sensor-assay potency score (higher = more potent) of 0.157.
As for TATTTTCACTCCAAGATCCTGG, the sensor-assay potency score (higher = more potent) was -0.051.
TAATGTAAAGTAAATCTTCAAC returned a sensor-assay potency score (higher = more potent) of -0.985.
TATGAAACCAAAACACAGGAAA gave a sensor-assay potency score (higher = more potent) of -1.05.
With TATTGCTTTTCATAACTTCAGT, the sensor-assay potency score (higher = more potent) was -0.677.
With TTTGATTTCTTTAACAGCCAAA, the sensor-assay potency score (higher = more potent) is -1.02.
The same measure, in the same setting: then TCTTCTGCTGTAATCTGGCTAT, with -0.597; and TTTTCCAGTCCAAATAGTCAGG, with -1.41.
Sequence TACAACTGCCAGACTTTTGAAA registered a sensor-assay potency score (higher = more potent) of -0.597.
In the case of TAGAGTATTATCACTGTTTGTT, the sensor-assay potency score (higher = more potent) was found to be 0.198.
Regarding TTTGCATCTATTACTTTGCTAT, the sensor-assay potency score (higher = more potent) was -0.561.
For TTAGCTGCATGATACCAGGTGA, the sensor-assay potency score (higher = more potent) was -0.378.

For the next assay, the target named is FAM154A. The assay is described as above. Particulars: shRNA.
TTGTTTTTTGTCATTTTAGGGA registered a sensor-assay potency score (higher = more potent) of -0.361.
As to TTGTAGTCATCCTTGGTGGTGG, the sensor-assay potency score (higher = more potent) amounted to 0.0888.
The sequence TAGTTCTCGGTATATTCGGAGA returned a sensor-assay potency score (higher = more potent) of -1.23.
For TAATCTGAAGTGCAGGTCGGCA, the sensor-assay potency score (higher = more potent) was -1.32.
On the same count and under the same terms, with TTTGTATATCCTGTGACCCAAA the figure was -1.34.
Sequence TTAATCTGAAGTGCAGGTCGGC gave a sensor-assay potency score (higher = more potent) of -0.481.
Sequence TTTTATGGGGTAATCGTCCTGG had a sensor-assay potency score (higher = more potent) of 0.26.
Sequence TTGTCCAACAAATAATTCTCAG showed a sensor-assay potency score (higher = more potent) of -0.941.
Still for that read-out and setting: then TTATCTCGAAACTCAGTGGTGT, with 0.244; and AAGCTTGGTACTTATCTCGAAA, with -0.971.
The sequence TTGGCTTGAAGGACTCTCTGGG had a sensor-assay potency score (higher = more potent) of 0.798.
TTAGTCACATCCTCCAAGGGGA had a sensor-assay potency score (higher = more potent) of 0.0144.

The next assay deals with FAM162A. Described as above. The conditions noted are these: shRNA.
The sequence TTCACTCGCATCTTGTTCTTTG had a sensor-assay potency score (higher = more potent) of -0.205.
For the sequence TAAAACAGCTTCCTGCTGCCAG, the sensor-assay potency score (higher = more potent) is -0.369.
TTCTACAGCAGAAATACGGAAA returned a sensor-assay potency score (higher = more potent) of -0.939.
Sequence TAGATAGCTGATCTTCACTCGC came in with a sensor-assay potency score (higher = more potent) of 0.225.
On to TTAAAGTCTCGTGTCTTTGGGC, for which the sensor-assay potency score (higher = more potent) is 0.109.
TTAGAGATGAGGAAACATCTCT had a sensor-assay potency score (higher = more potent) of 0.0745.
Same read-out and setting: then TAACCATGAAGATGCATCCTAC, with -0.864; and ATAACCTAAAACAGCTTCCTGC, with -0.549; and ATAGCTGATCTTCACTCGCATC, with -1.3.
As for TTTTTGAAGCGACCTGACCATA, the sensor-assay potency score (higher = more potent) is -1.33.
